Assay [1] is described as follows: ATG_ISRE_CIS: Attagene CIS-FACTORIAL HepG2 Assay for human Interferon Regulatory Factor 1 (IRF1) binding to an Interferon-Stimulated Response Element (ISRE) (AID 2282948). Particulars: HepG2 ISRE cis-reporter (Attagene), mRNA transcription readout; actives raise or lower the signal. In outline:
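Endogenous transcription factor activity read as reporter transcript abundance via RT-PCR and capillary electrophoresis. HepG2 cells transiently transfected, 24 h chemical exposure. Gain or loss fitted against DMSO baseline.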

Assay [2] is described as follows: ATG_M_32_CIS: Attagene CIS-FACTORIAL HepG2 Assay for M32 Transcription Factor (Internal Marker) (AID 2282949).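 Note: background control marker of the multiplexed CIS panel rather than a real target.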 Particulars: HepG2 Attagene cis-factorial M32 reporter, mRNA; actives raise or lower the signal. The essentials: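 HepG2 transfectants (cis-regulated reporter transcription units) dosed 24 h. Reporter mRNA by RT-PCR plus CE, analysed as gain or loss relative to DMSO.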

The nature of assay [3]: ATG_M_06_CIS: Attagene CIS-FACTORIAL HepG2 Assay for M06 Transcription Factor (Internal Marker) (AID 2282950). Particulars: HepG2 Attagene CIS-FACTORIAL M06 internal marker reporter; actives raise or lower the signal. The essentials:
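Fluorescence-labelled RT-PCR products from cis-promoter reporter units, cut with HpaI and resolved by capillary electrophoresis, give the signal. Cells are human HepG2, dosed for 24 h. Serves as background control, fitted relative to DMSO.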

In assay [4] the target is Hypoxia-inducible factor 1-alpha (Homo sapiens) (UniProt Q16665). The assay is described as follows: ATG_HIF1a_CIS: Attagene CIS-FACTORIAL HepG2 Assay for human Hypoxia Inducible Factor 1 (HIF1A) (AID 2282951). Particulars: HepG2 Attagene cis-factorial HIF1a reporter transcription; actives raise or lower the signal. The essentials: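 In this multiplexed cell assay, HepG2 cells bearing transfected cis reporters are dosed for 24 h and reporter mRNA is read by RT-PCR plus capillary electrophoresis; signal increases and decreases are both scored against DMSO.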

Assay [5] addresses Hepatocyte nuclear factor 6 (Homo sapiens) (UniProt Q9UBC0). Kind of assay: ATG_HNF6_CIS: Attagene CIS-FACTORIAL HepG2 Assay for human Hepatocyte Nuclear Factor 6 (HNF6) (AID 2282952). Particulars: HepG2 Attagene cis-factorial HNF6 reporter transcription; actives raise or lower the signal. In outline: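 Readout: fluorescent reporter-transcript fragments resolved by capillary electrophoresis after RT-PCR, reflecting endogenous factor activity in transfected HepG2. Exposure 24 h. Gain or loss of signal fitted bidirectionally against DMSO.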

Assay [6] addresses Heat shock factor protein 1 (Homo sapiens) (UniProt Q00613). Kind of assay: ATG_HSE_CIS: Attagene CIS-FACTORIAL HepG2 Assay for human Heat Shock Transcription Factor 1 (HSE) (AID 2282953). Particulars: HepG2 HSE cis-reporter, Attagene RNA transcription; actives raise or lower the signal. The essentials:
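After a 24 h incubation with test chemical, transfected HepG2 cells were harvested for RNA; reporter transcripts were measured by RT-PCR and capillary electrophoresis. Values reflect gain or loss of signal relative to DMSO.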

A short description of assay [7]: ATG_MRE_CIS: Attagene CIS-FACTORIAL HepG2 Assay for human Metal Responsive Element (MRE) (AID 2282954). Particulars: HepG2 MRE cis-reporter transcription, Attagene multiplex; actives raise or lower the signal. The essentials: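 Endogenous MRE-dependent transcription read as reporter mRNA in transiently transfected human HepG2 cells at 24 h. RNA reverse-transcribed, PCR-amplified, labelled and resolved by capillary electrophoresis; gain or loss relative to DMSO.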

A short description of assay [8]: ATG_PXRE_CIS: Attagene CIS-FACTORIAL HepG2 Assay for human Pregnane X Receptor Element (PXRE) (AID 2282957). Particulars: HepG2 Attagene CIS-FACTORIAL PXRE reporter, mRNA; actives raise or lower the signal. In outline:
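Read-out: fluorescence of reporter-specific RT-PCR products resolved by capillary electrophoresis, fitted bidirectionally relative to DMSO. Human HepG2 liver cells carried transfected cis-promoter reporter units and were exposed to chemicals for 24 h.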

Assay [9] is described as follows: ATG_Sox_CIS: Attagene CIS-FACTORIAL HepG2 Assay for human SRY-box transcription factor (SOX) (AID 2282960). Particulars: HepG2 Attagene cis-factorial SOX reporter, mRNA; actives raise or lower the signal. In outline: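 After 24 h of chemical treatment, transfected HepG2 reporter cells are lysed for total RNA. Transcript levels come from RT-PCR with labelled primer extension and capillary electrophoresis, analysed bidirectionally versus DMSO.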

Assay [10] addresses Transcription factor Sp1 (Homo sapiens) (UniProt P08047). Kind of assay: ATG_Sp1_CIS: Attagene CIS-FACTORIAL HepG2 Assay for human Specificity Protein 1 (Sp1) (AID 2282961). Particulars: HepG2 Sp1 cis-reporter transcription, actives raise or lower the signal. The essentials:
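Sp1-driven reporter mRNA, read as capillary electrophoresis fluorescence after RT-PCR, in transiently transfected HepG2 cells dosed for 24 h; signal change in either direction relative to DMSO.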

Assay [11] in a line: ATG_SREBP_CIS: Attagene CIS-FACTORIAL HepG2 Assay for human Sterol Regulatory Element Binding (SREBP) (AID 2282962). Particulars: HepG2 Attagene cis-factorial SREBP reporter, mRNA; actives raise or lower the signal. The essentials: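 Endogenous SREBP activity read as cis-element-driven reporter transcript in transiently transfected HepG2, 24 h post-dosing; quantified via RT-PCR plus capillary electrophoresis of fluorescent fragments. Gain or loss of signal fitted relative to DMSO baseline.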

The target in assay [12] is Signal transducer and activator of transcription 3 (Homo sapiens) (UniProt P40763). The assay is described as follows: ATG_STAT3_CIS: Attagene CIS-FACTORIAL HepG2 Assay for human Signal Transducer and Activator of Transcription 3 (STAT3) (AID 2282963). Particulars: HepG2, Attagene cis-factorial STAT3 reporter transcription; actives raise or lower the signal. The essentials:
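Readout is reporter transcript quantified by RT-PCR and capillary electrophoresis, with 6-FAM primer extension and HpaI digestion. Total RNA is taken 24 h after dosing transiently transfected HepG2 carrying cis-regulated reporter units. Bidirectional fit against DMSO.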

Assay [13] can be described thus: ATG_TA_CIS: Attagene CIS-FACTORIAL HepG2 Assay for human TA Basal Promoter (AID 2282964). Particulars: HepG2 Attagene CIS-factorial TA basal promoter reporter; actives raise or lower the signal. In outline:
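Multiplexed mRNA reporter assay, HepG2, 24 h. Reporter cDNA amplified, 6-FAM primer-extended, HpaI-cut, CE-sized; DMSO = negative control and baseline.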

The nature of assay [14]: ATG_TCF_b_cat_CIS: Attagene CIS-FACTORIAL HepG2 Assay for human T-Cell-Factor with beta-catenin (TCF/b-cat) (AID 2282965). Particulars: HepG2 TCF/beta-catenin cis-reporter transcription, actives raise or lower the signal. In outline: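 Endogenous transcription factor activity is captured through cis-promoter reporter constructs transiently introduced into human HepG2 liver cells. Induced reporter mRNA is measured after 24 h and fitted bidirectionally relative to DMSO.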

Assay [15] in a line: ATG_PBREM_CIS: Attagene CIS-FACTORIAL HepG2 Assay for human Phenobarbital-responsive Enhancer Module (PBREM) (AID 2282955). Particulars: HepG2 PBREM cis-reporter, Attagene multiplexed transcription; actives raise or lower the signal. In outline:
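After a 24 h incubation with test chemical, transfected HepG2 cells yield total RNA; reporter-specific RT-PCR products are fluorescently labelled, HpaI-digested and resolved by capillary electrophoresis against ROX size standards.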

Assay [16] addresses Paired box protein Pax-6 (Homo sapiens) (UniProt P26367). Kind of assay: ATG_Pax6_CIS: Attagene CIS-FACTORIAL HepG2 Assay for human Paired Box 6 (PAX6) (AID 2282956). Particulars: HepG2 CIS-FACTORIAL PAX6 reporter transcription, RNA readout; actives raise or lower the signal. The essentials: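 Read-out is reporter transcript level, measured by RT-PCR with fluorescent primer extension and capillary electrophoresis after 24 h dosing of transfected HepG2 cells. Activity in either direction fitted relative to DMSO control.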

Assay [17] in a line: ATG_PPRE_CIS: Attagene CIS-FACTORIAL HepG2 Assay for human Peroxisome Proliferator-activated Response Element (PPRE) (AID 2282958). Particulars: HepG2 PPRE cis-element reporter, Attagene transcription factor profiling; actives raise or lower the signal. The essentials:
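Multiplexed reporter transcription units under cis-regulatory promoters were transfected into HepG2 cells to capture endogenous factor activity. A 24 h incubation preceded RNA isolation and fluorescent RT-PCR fragment analysis.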

Assay [18] in a line: ATG_RORE_CIS: Attagene CIS-FACTORIAL HepG2 Assay for human RAR-related Orphan Receptor Element (RORE) (AID 2282959). Particulars: HepG2 Attagene cis-factorial RORE reporter, mRNA; actives raise or lower the signal. The essentials:
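Fluorescence intensity of reporter-specific cDNA fragments, separated by capillary electrophoresis, gives the signal. Source: HepG2 liver cells transiently transfected with cis-element reporters and exposed 24 h; DMSO-normalized bidirectional fit.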

The structures appear in SMILES notation. Calls of active or inactive are those of the source. Rule for the calls: active = hit-call score of the fitted dose curve at least 0.9, where 1 is the maximum; inactive = score below 0.9.

Heat shock factor protein 1 (Homo sapiens), sequence (Q00613 whole entry, looked up): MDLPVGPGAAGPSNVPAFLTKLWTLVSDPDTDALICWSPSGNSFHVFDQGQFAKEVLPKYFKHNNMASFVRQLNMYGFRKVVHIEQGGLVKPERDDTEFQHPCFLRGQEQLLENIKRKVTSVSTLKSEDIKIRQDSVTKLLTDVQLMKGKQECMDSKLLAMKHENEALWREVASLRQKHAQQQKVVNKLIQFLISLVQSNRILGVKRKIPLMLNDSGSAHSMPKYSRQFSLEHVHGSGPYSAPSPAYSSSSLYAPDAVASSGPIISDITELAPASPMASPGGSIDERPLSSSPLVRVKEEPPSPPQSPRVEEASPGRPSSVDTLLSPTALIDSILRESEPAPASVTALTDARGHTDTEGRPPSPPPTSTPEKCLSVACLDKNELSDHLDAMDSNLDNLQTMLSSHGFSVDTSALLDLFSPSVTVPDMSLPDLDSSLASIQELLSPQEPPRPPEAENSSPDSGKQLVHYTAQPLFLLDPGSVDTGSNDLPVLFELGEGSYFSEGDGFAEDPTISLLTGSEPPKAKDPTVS
Paired box protein Pax-6 (Homo sapiens), sequence (P26367 whole entry, looked up): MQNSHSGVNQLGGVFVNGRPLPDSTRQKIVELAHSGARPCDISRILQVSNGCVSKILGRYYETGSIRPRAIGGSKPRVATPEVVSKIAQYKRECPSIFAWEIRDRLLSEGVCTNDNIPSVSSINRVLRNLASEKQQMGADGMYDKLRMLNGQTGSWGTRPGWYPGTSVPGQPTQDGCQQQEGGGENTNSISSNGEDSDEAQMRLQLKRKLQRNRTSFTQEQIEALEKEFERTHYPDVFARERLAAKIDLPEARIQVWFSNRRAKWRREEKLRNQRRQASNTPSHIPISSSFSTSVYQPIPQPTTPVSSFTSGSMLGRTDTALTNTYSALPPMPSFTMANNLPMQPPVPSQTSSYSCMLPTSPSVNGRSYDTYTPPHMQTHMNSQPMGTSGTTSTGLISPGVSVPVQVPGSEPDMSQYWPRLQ
Signal transducer and activator of transcription 3 (Homo sapiens), sequence (P40763 whole entry, looked up): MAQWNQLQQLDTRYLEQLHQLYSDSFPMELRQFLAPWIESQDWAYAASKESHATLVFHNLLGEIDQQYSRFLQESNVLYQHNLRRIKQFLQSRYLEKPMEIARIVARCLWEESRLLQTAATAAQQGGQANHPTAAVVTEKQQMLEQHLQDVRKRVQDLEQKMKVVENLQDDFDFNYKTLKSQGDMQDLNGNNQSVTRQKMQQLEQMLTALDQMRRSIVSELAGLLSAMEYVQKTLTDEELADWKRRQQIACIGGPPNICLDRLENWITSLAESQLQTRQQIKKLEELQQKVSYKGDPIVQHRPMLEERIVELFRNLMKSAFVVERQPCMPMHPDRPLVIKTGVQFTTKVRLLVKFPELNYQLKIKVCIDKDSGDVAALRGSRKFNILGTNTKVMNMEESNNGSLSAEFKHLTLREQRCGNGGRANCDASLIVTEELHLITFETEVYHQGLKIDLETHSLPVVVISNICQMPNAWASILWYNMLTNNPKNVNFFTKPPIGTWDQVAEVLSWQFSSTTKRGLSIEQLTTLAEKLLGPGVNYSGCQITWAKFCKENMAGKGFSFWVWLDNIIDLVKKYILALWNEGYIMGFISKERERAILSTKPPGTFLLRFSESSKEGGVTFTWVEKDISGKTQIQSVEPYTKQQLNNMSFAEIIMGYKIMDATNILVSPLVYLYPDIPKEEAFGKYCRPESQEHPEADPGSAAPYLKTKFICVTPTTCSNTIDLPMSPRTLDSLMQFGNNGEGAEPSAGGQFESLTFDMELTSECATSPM
Hepatocyte nuclear factor 6 (Homo sapiens), sequence (Q9UBC0 whole entry, looked up, the tested form may be a part): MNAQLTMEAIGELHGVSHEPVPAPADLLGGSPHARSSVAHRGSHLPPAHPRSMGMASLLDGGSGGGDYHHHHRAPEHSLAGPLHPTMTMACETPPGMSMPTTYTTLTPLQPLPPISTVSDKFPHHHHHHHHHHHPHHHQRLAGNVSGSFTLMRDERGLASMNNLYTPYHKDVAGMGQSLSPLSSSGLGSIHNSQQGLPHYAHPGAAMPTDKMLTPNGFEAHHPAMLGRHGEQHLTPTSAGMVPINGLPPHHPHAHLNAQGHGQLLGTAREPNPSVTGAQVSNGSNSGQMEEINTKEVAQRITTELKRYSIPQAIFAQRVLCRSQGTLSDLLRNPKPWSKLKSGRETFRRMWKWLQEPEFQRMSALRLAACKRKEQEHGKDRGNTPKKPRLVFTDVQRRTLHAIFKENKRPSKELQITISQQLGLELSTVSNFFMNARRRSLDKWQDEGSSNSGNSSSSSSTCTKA
Transcription factor Sp1 (Homo sapiens), sequence (P08047 whole entry, looked up): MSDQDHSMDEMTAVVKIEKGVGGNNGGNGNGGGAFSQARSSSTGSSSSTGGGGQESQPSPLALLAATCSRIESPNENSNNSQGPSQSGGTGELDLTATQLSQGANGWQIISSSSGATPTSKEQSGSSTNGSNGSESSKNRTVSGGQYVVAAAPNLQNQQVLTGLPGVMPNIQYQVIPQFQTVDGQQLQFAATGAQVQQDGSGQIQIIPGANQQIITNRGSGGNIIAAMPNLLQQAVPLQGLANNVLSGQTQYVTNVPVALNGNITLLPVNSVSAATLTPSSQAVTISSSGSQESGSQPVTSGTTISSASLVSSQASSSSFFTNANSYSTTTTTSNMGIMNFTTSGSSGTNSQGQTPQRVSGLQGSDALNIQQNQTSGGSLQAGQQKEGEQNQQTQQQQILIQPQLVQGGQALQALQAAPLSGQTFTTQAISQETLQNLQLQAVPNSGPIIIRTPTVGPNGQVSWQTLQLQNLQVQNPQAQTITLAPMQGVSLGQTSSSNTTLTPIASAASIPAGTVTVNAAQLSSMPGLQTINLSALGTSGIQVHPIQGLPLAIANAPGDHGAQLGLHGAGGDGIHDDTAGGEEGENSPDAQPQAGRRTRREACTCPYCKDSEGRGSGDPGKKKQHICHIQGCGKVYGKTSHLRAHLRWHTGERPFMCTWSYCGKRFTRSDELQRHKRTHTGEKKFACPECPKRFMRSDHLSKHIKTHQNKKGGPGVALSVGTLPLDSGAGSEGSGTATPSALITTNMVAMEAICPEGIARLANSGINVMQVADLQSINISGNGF
Hypoxia-inducible factor 1-alpha (Homo sapiens), sequence (Q16665 whole entry, looked up): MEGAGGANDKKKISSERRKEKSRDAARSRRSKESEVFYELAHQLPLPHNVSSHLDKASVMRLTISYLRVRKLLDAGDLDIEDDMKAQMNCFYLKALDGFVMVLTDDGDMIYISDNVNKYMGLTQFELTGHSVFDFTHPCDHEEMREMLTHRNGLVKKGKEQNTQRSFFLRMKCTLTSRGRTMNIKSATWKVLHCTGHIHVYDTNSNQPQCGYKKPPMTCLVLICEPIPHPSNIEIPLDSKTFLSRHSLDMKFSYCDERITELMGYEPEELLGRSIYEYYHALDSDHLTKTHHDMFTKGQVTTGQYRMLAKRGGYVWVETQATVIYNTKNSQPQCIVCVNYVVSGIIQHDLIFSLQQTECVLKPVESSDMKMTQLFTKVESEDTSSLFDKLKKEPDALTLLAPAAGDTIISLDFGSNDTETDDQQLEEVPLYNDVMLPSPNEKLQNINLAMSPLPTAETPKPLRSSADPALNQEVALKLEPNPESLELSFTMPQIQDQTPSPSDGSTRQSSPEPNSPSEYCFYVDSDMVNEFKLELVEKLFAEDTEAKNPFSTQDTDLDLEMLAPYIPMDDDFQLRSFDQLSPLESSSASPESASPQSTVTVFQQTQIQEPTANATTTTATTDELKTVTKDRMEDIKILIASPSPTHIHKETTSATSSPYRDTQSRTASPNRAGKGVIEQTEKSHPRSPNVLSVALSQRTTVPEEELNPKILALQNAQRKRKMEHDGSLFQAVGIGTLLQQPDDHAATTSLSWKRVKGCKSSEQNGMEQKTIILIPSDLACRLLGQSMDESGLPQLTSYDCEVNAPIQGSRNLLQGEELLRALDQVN

On to `O=CCCc1ccccc1`, for which the outcome in [1], in assay [2], in assay [3], in assay [4], in assay [5] and in [6] was inactive. The call in assay [7], in assay [9], in [10], in assay [11], in assay [12] and in assay [13] was inactive. Besides, the molecule was classed as inactive in assay [14]. The concentration at half-maximal activity (AC50) (as a rule, the midpoint of the concentration-response curve, whichever way the signal moves) in [8] is 23.6 µM (active).
Turning to `O=c1oc(=O)c2cc3c(=O)oc(=O)c3cc12`, the outcome in assay [1], in [2], in [3], in assay [4], in assay [5] and in [6] was inactive. Further, the outcome in [15], in assay [16], in [8], in assay [17], in [18] and in assay [9] was inactive. Also, the molecule was called inactive in assay [10], in [11], in assay [12], in [13] and in [14].
Consider `CC(C)C(C)(C)C(C)(C)C(C)(C)S`, for which the outcome in assay [1], in assay [2], in assay [3], in assay [4], in assay [5] and in assay [6] was inactive. In addition, the call in assay [7], in [16], in assay [17], in assay [18], in assay [9] and in assay [10] was inactive. Besides, the molecule was called inactive in [11], in assay [12], in assay [13] and in assay [14]. Also, the AC50 in assay [8] was 4.43 µM (active).
As for `CCOC(=O)c1ccccc1OC`, the molecule was classed as inactive in assay [1], in assay [2], in [3], in assay [4], in assay [5] and in assay [6]. The molecule was called inactive in [7], in assay [16], in assay [17], in assay [9], in [10] and in assay [11]. In assay [14], the outcome was inactive. Further, the AC50 in [8] is 54 µM (active).
Turning to `CCCCCC(CO)CCC` (configuration not stated), the outcome in assay [1], in [2], in assay [3], in [4], in assay [5] and in assay [6] was inactive. The result in assay [7], in assay [8], in assay [17], in assay [18], in assay [9] and in assay [11] was inactive. For the same molecule, the result in assay [12], in assay [13] and in [14] was inactive.
With `CC(C)[C@H]1CC[C@@H](C)CC1=O`, the molecule was classed as inactive in assay [1], in assay [2], in assay [3], in [4], in assay [5] and in assay [6]. The outcome in assay [7], in assay [18], in [9], in [10], in [11] and in [12] was inactive. Moreover, the outcome in [13] and in assay [14] was inactive. Besides, the half-maximal activity concentration (AC50) in assay [8] is 61.9 µM (active).
